The sample as a whole holds a higher share of hits than the screen did.
miR-122 inh = activators of miR-122 sensor in Huh7 cells | activation, % at 12.5 µM | Huh7 psiCHECK-miR122 Renilla luciferase sensor, 48 h | 340,000 compounds, 0.14% hits;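 active means mean activation of 30% or more, with every replicate also reaching 30%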;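 further: 0% = median of neutral control wells and 100% = median of positive control wells; higher luciferase signal means stronger suppression of miR-122 activity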
Numbers without * were called inactive.

For CCCC#Cc1cnc2c(c1)C(=O)N([C@H](C)CO)C[C@H](C)[C@H](CN(C)C(=O)Cc1ccccc1)O2 the results were miR-122 inh -1.
Screening CO[C@@H]1CN(C)C(=O)c2cc(NS(=O)(=O)c3ccccc3)ccc2OC[C@H](C)N(C)C[C@H]1C returned miR-122 inh 1.
For CCCC#Cc1ccc2c(c1)O[C@@H](CN(C)C(=O)NCCC)[C@H](C)CN([C@@H](C)CO)S2(=O)=O the results were miR-122 inh -3.
`CC(C(=O)OCC(=O)Nc1ncc(Cl)cc1Cl)N1C(=O)c2ccccc2C1=O` (configuration not stated) gave miR-122 inh 36*.
Screening C[C@H]1CN([C@@H](C)CO)C(=O)c2cc(C#CC3(O)CCCC3)cnc2O[C@@H]1CN(C)Cc1cncnc1 returned miR-122 inh 2.
Screening CC(C)CC#Cc1cnc2c(c1)C(=O)N([C@H](C)CO)C[C@@H](C)[C@@H](CN(C)C(=O)Nc1cc(F)ccc1F)O2 returned miR-122 inh 10.
`COc1ccc(S(=O)(=O)N(C)C[C@H]2Oc3ccc(NC(=O)Nc4ccc(C(F)(F)F)cc4)cc3C(=O)N([C@@H](C)CO)C[C@H]2C)cc1` gave miR-122 inh -111.
`CN1C(=O)c2cc(NC(=O)NC3CCCC3)ccc2OC[C@H]2O[C@@H](CC(=O)O)CC[C@H]21` gave miR-122 inh -138.
`CN1C(=O)c2cc(NC(=O)Cc3ccccc3)ccc2OC[C@@H]2O[C@H](CC(=O)NC3CCC3)CC[C@@H]21` gave miR-122 inh -125.
C[C@H](CO)N1C[C@H](C)[C@@H](CN(C)CC2CCCCC2)OCCCC[C@H](C)Oc2ccc(NC(=O)Nc3cccc4ccccc34)cc2C1=O was read as miR-122 inh 34*.
COc1ccccc1NC(=O)N(C)C[C@@H]1Oc2ncc(C#CCC(C)C)cc2C(=O)N([C@H](C)CO)C[C@H]1C was read as miR-122 inh -4.
C[C@@H]1CN([C@@H](C)CO)S(=O)(=O)c2ccc(-c3ccc(F)cc3)cc2O[C@@H]1CN(C)C(=O)C1CCOCC1 was read as miR-122 inh 11.
`CC(=O)N(C)C[C@@H]1Oc2cc(C#C[C@@H](C)O)ccc2S(=O)(=O)N([C@H](C)CO)C[C@@H]1C` gave miR-122 inh 4.
`CCCCCCCN(C(=O)CCl)c1cccc(C)c1` gave miR-122 inh 66*.
`CC(=O)C1=C(c2ccc(Br)cc2)C(=O)c2ccccc2C1=O` gave miR-122 inh 76*.
`COc1ccc(C(=O)Nc2ccc3c(c2)OC[C@@H](C)N(C)C[C@H](C)[C@H](OC)CN(C)C3=O)cc1` gave miR-122 inh -5.
`C[C@@H]1CN([C@@H](C)CO)C(=O)c2cc(C#CCc3ccccc3)cnc2O[C@H]1CN(C)C(=O)C1CCCCC1` gave miR-122 inh 4.
For C[C@@H]1CN([C@H](C)CO)S(=O)(=O)c2ccc(C3=CCCC3)cc2O[C@@H]1CN(C)C(=O)Cc1ccncc1 the results were miR-122 inh 33*.
For C/C=C/c1cnc2c(c1)C(=O)N([C@@H](C)CO)C[C@H](C)[C@H](CN(C)C(=O)Cc1cccnc1)O2 the results were miR-122 inh -1.
CC(C)C#Cc1cnc2c(c1)C(=O)N([C@H](C)CO)C[C@@H](C)[C@H](CN(C)C(=O)c1ccccc1)O2 was read as miR-122 inh 1.
`COc1ccc(-c2cnc3c(c2)C(=O)N([C@H](C)CO)C[C@@H](C)[C@@H](CN(C)C(=O)C2CCOCC2)O3)cc1` gave miR-122 inh -3.
Screening CCCC#Cc1ccc2c(c1)O[C@@H](CN(C)S(C)(=O)=O)[C@@H](C)CN([C@@H](C)CO)S2(=O)=O returned miR-122 inh 8.
Screening CCC(=O)Nc1ccc2c(c1)OC[C@@H](C)NC[C@@H](C)[C@H](OC)CN(C)C2=O returned miR-122 inh 4.
`COc1cccc(-c2ccc3c(c2)[C@H]2[C@H](CCN2S(=O)(=O)c2ccccc2C)[C@@H](CO)N3)c1` gave miR-122 inh -97.
Screening C/C=C/c1cnc2c(c1)C(=O)N([C@@H](C)CO)C[C@@H](C)[C@@H](CN(C)CC1CCOCC1)O2 returned miR-122 inh 0.
For CC(C)C(=O)NC(c1cccc([N+](=O)[O-])c1)c1ccc2cccnc2c1O (configuration not stated) the results were miR-122 inh 41*.
Cc1ccc(-c2ccc3c(c2)O[C@H](CN(C)C(=O)CC2CC2)[C@H](C)CN([C@H](C)CO)S3(=O)=O)cc1 was read as miR-122 inh 40*.
Screening CO[C@@H]1CN(C)C(=O)c2ccc(NC(=O)C3CCC3)cc2OC[C@H](C)NC[C@@H]1C returned miR-122 inh -4.
C[C@@H]1CN([C@H](C)CO)C(=O)c2cc(C#C[C@@H](C)O)cnc2O[C@@H]1CN(C)C(=O)CN(C)C was read as miR-122 inh 0.
`CCC(=O)Nc1ccc2c(c1)OC[C@@H](C)N(C(=O)CN1CCOCC1)C[C@@H](C)[C@@H](OC)CN(C)C2=O` gave miR-122 inh -15.
CCN(CC)c1ccc(/C=N/NC(=O)c2ccoc2C)c(O)c1 was read as miR-122 inh 50*.
`COc1ccccc1C#Cc1ccc2c(c1)O[C@@H](CN(C)Cc1ccncc1)[C@H](C)CN([C@@H](C)CO)S2(=O)=O` gave miR-122 inh 11.
Screening CC(=O)N(C)C[C@@H]1Oc2cc(C#C[C@H](C)O)ccc2S(=O)(=O)N([C@H](C)CO)C[C@H]1C returned miR-122 inh 7.
For C[C@H](CO)N1C[C@H](C)[C@H](CN(C)C(=O)Cc2ccccc2)Oc2ncc(C#CC3(O)CCCC3)cc2C1=O the results were miR-122 inh 4.
For C[C@@H]1CN([C@@H](C)CO)C(=O)c2cc(-c3cccc(C#N)c3)cnc2O[C@@H]1CN(C)C the results were miR-122 inh -6.
Screening COc1ccccc1C#Cc1ccc2c(c1)O[C@@H](CN(C)Cc1ccncc1)[C@H](C)CN([C@H](C)CO)S2(=O)=O returned miR-122 inh 7.
For Cc1noc(C)c1NC(=O)N(C)C[C@@H]1Oc2ncc(C#Cc3cccc(F)c3)cc2C(=O)N([C@H](C)CO)C[C@@H]1C the results were miR-122 inh 11.
Screening C[C@@H]1CN([C@H](C)CO)S(=O)(=O)c2ccc(C#C[C@@H](C)O)cc2O[C@@H]1CN(C)C(=O)c1ccncc1 returned miR-122 inh 8.
`COc1cccc(-c2ccc3c(c2)O[C@@H](CN(C)C(C)=O)[C@@H](C)CN([C@H](C)CO)S3(=O)=O)c1` gave miR-122 inh -3.
For C[C@@H]1CN([C@@H](C)CO)S(=O)(=O)c2ccc(C#CCC3CCCC3)cc2O[C@H]1CN(C)C(=O)c1ccccn1 the results were miR-122 inh -4.
Screening COCC(=O)N(C)C[C@H]1Oc2ncc(/C=C/c3ccccc3)cc2C(=O)N([C@H](C)CO)C[C@@H]1C returned miR-122 inh 4.
Screening C[C@@H]1CN([C@H](C)CO)S(=O)(=O)c2ccc(C#CC3CC3)cc2O[C@@H]1CN(C)C(=O)c1cccc(F)c1 returned miR-122 inh 44*.
COc1ccc(NC(=O)Nc2ccc3c(c2)OC[C@@H](C)NC[C@@H](C)[C@@H](OC)CN(C)C3=O)cc1 was read as miR-122 inh 3.

Screens: PubChem, Broad Institute
